Among all 3,400 compounds or so, about 840 (25%) were called active. About 11% were inconclusive and are not listed. The list is a sample of the results. Results with a measured potency or affinity are listed apart. A number with no mark means an inactive call.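 How the source made its calls: active means fitted half-maximal concentration of signal decrease at or below twice the sample's top tested concentration; inconclusive means flat curve between -70 and -30 percent, or poor fit; inactive means flat within 30 percent, signal rise, or potency above limit.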
Test: inhibitors of Toxoplasma growth in IFN-γ-primed HeLa – cell-based, ME49Luc, luciferase, 72 h, dose response (AID 1259418)
Conditions: T. gondii ME49Luc in IFN-y HeLa, active compounds read low, -100% = high-dose IFN-γ control wells; at 19.5 µM unless noted
Compound `CN(C)C(=O)c1ccc(-c2ccc([C@H]3[C@@H](CO)N4C(=O)CN(C(=O)CC5CC5)C[C@@H]34)cc2)cc1` has a max activity of 20.3%.
Compound `Cc1cnc(N2C[C@@H](c3ccccc3)[C@@]3(CCNC3=O)C2)nc1` has a max activity of 22.8%.
Compound `Cc1ccc(-n2ncc3c(NCC4CCCO4)ncnc32)c(C)c1` (configuration not stated) has a max activity of 9.91% [at 0.16 µM].
Work on `COc1ccc(CNC(=O)CCC2N=C3c4ccccc4N=C(SCc4cc(=O)n5cc(Cl)ccc5n4)N3C2=O)cc1` (configuration not stated) yielded a max activity of -8.86% [at 1.35 µM].
`CSc1ccc(-c2noc(-c3nnn(Cc4nc(-c5cccc(C)c5)oc4C)c3C)n2)cc1` showed a max activity of -16.4% [at 0.16 µM].
For `Cc1ccc(OCC(=O)Nc2cncc(-c3nc4ccccc4o3)c2)cc1`, the max activity was 10.2% [at 1.35 µM].
Compound `Cc1nc(CCNC(=O)[C@H]2CCCN2S(=O)(=O)c2ccc3c(c2)CCCC3)cs1` has a max activity of 26.6% [at 0.35 µM].
`Cc1ccc2c(c1)cc(S(=O)(=O)c1ccccc1)c(=O)n2CC(=O)NCc1ccc2c(c1)OCO2` showed a max activity of -10.2% [at 0.68 µM].
Compound `Cc1cccc(CNC2=NCCNC23CCN(S(=O)(=O)c2ccc(C)c(C)c2)CC3)c1` has a max activity of -21.5%.
With `Cc1ccc(S(=O)(=O)N2CCC3(CC2)NCCN=C3NCc2ccccc2C)c(C)c1` the max activity was -17.1%.
`Cc1ccccc1CNC1=NCCNC12CCN(S(=O)(=O)c1cccs1)CC2` showed a max activity of 21.2% [at 10 µM].
Compound `COCCCNC1=NCCNC12CCN(S(=O)(=O)c1ccc(C)cc1C)CC2` has a max activity of 13.7% [at 10 µM].
`O=C(CC1N=C2c3ccccc3N=C(SCc3cc(=O)n4ccccc4n3)N2C1=O)NCc1ccc2c(c1)OCO2` (configuration not stated) gave a max activity of 49.3%.
Compound `Cc1nc(OCC(=O)Nc2ccc(C)c(C)c2)c2ccccc2n1` has a max activity of 14.4% [at 0.16 µM].
Compound `O=C(Nc1ccc(Cl)cc1)N1C[C@H]2[C@@H](c3ccccc31)[C@@H](CO)N2CC1CCCCC1` has a max activity of 10.8% [at 10 µM].
In the case of `CSc1cccc(NC(=O)CN2CCC3(CC2)N=C(c2ccc(F)cc2)C(=O)N3)c1`, the max activity was 9.26%.
`COc1ccccc1-c1nc(CN2CCc3c(sc4c3CCCC4)C2c2ccccc2)c(C)o1` (configuration not stated) showed a max activity of 10.8% [at 0.038 µM].
With `COc1ccc(CN2C[C@@H]3CN(Cc4cnn(C)c4)C[C@H]3C2=O)cc1` the max activity was 20.7%.
`COc1ccc(CN2CCO[C@H]3[C@H]2CC[C@H]3OCCCn2cccn2)cc1` gave a max activity of 14.7% [at 5 µM].
`Cc1nc2c(cnn2-c2ccccc2)c(=O)n1-c1cccc2ccccc12` gave a max activity of 22.6% [at 10 µM].
Compound `COc1ccc2c(c1)NC1(CCN(C(=O)c3ccccc3Cl)CC1)c1cccn1-2` has a max activity of -5.12%.
With `CCOc1ccc(-c2nc(Cn3c(=O)c4c(C)cc(C)nc4n(-c4ccccc4)c3=O)c(C)o2)cc1` the max activity was 8.31% [at 0.16 µM].
With `O=C(Nc1ccccc1F)N1CCCCN2[C@H](C1)[C@H](c1ccc(/C=C/c3ccccc3)cc1)[C@@H]2CO` the max activity was 35.7% [at 10 µM].
Work on `COc1ccc(NC(=O)N2CCCCN3[C@@H](CO)[C@H](c4ccc(-c5ccccc5F)cc4)[C@@H]3C2)cc1` yielded a max activity of 20.7% [at 5 µM].
In the case of `CCc1ccc(-n2nnc(C(=O)N3CCC(N4CCCCC4)CC3)c2-c2ccncc2)cc1`, the max activity was 6.73% [at 5 µM].
With `Cc1[nH]c2ccccc2c1C(=O)C(=O)NC1CC(=O)N(c2ccc3c(c2)OCCO3)C1` (configuration not stated) the max activity was 7.24%.
For `Cc1ccc(-c2coc(-c3ccc(NC(=O)COc4ccccc4C)cc3)n2)c(C)c1`, the max activity was -20.2% [at 1.35 µM].
`COc1ccc(-c2nc(N(C)C3CCCCC3)c3ccccc3n2)cc1` showed a max activity of 11.7%.
For `COc1ccccc1Nc1nc(-c2ccc(Cl)cc2)nc2ccccc12`, the max activity was -18.5% [at 0.68 µM].
`Cc1ccsc1C(=O)Nc1ccc(-c2nc(-c3ccccc3)co2)cc1` showed a max activity of 30.4% [at 0.68 µM].
Compound `COc1cccc(N(Cc2nc(-c3ccccc3)oc2C)S(=O)(=O)c2ccc(C)cc2)c1` has a max activity of -7.21% [at 1.35 µM].
With `O=C(Cn1c(=O)c(S(=O)(=O)c2ccccc2)cc2ccccc21)NC1CCCC1` the max activity was 9.84% [at 0.35 µM].
Compound `CCOc1ccccc1-c1nc(CN2CCc3c(sc4c3CCCC4)C2c2ccccc2)c(C)o1` (configuration not stated) has a max activity of 19.5%.
`CC1=CCC=CC1C(=O)Nc1ccc2c(c1)CCC(=O)N2C` (configuration not stated) showed a max activity of 56.7%.
In the case of `Cc1ccc(-c2coc(-c3ccc(NC(=O)Nc4ccccc4)cc3)n2)cc1`, the max activity was -15.8%.
In the case of `Cc1ccc(-c2coc(-c3ccc(NC(=O)COc4ccc(F)cc4)cc3)n2)c(C)c1`, the max activity was 10.4% [at 0.35 µM].
Work on `COCCCNC1=NCCNC12CCN(S(=O)(=O)c1cc(C)cc(C)c1)CC2` yielded a max activity of 11.6% [at 10 µM].
`Cc1cc(C)cc(S(=O)(=O)N2CCC3(CC2)NCCN=C3NCc2cccc(F)c2)c1` showed a max activity of -38.9%.
For `Cc1nc(-c2ccc(F)cc2)sc1-c1ccc(SCc2ccc(Cl)c(Cl)c2)nn1`, the max activity was 7.38% [at 2.6 µM].
Work on `COc1cc(NC(=O)CN2CCC3(CC2)N=C(c2ccc(F)cc2)C(=O)N3)cc(OC)c1` yielded a max activity of 16.7% [at 10 µM].
`O=C(COc1ccc(Br)cc1)Nc1cncc(-c2nc3ccccc3o2)c1` showed a max activity of 8.52% [at 0.16 µM].
In the case of `O=S(=O)(c1ccccc1)N1CCCCN2[C@H](C1)[C@H](c1ccc(C#CC3CCCC3)cc1)[C@@H]2CO`, the max activity was 27.4% [at 5 µM].
With `COc1cccc(S(=O)(=O)N2CCCCN3[C@H](C2)[C@@H](c2ccc(C#CCC(C)C)cc2)[C@@H]3CO)c1` the max activity was 100% [at 0.08 µM].
For `COc1cccc(S(=O)(=O)N2CCCCN3[C@H](CO)[C@@H](c4ccc(C#CCC(C)C)cc4)[C@@H]3C2)c1`, the max activity was 106%.
`COc1cc(C(=O)N2CCC3(CC2)Nc2cc(F)ccc2-n2cccc23)cc(OC)c1OC` gave a max activity of 5.03% [at 0.68 µM].
For `COc1cccc(NC(=O)Nc2ccc(-c3nc(-c4ccc(C)cc4)co3)cc2)c1`, the max activity was 21.2% [at 0.16 µM].
Work on `CCc1ccc(NC(=O)N2CCN(Cc3nc(-c4cccc(Cl)c4)oc3C)CC2)cc1` yielded a max activity of -13.8%.
For `Cc1cc(C)cc(NC(=O)N2CCN(Cc3nc(-c4cccc(Cl)c4)oc3C)CC2)c1`, the max activity was 11% [at 1.35 µM].
In the case of `Cc1cccc(NC(=O)N2CCN(Cc3nc(-c4cccc(Cl)c4)oc3C)CC2)c1C`, the max activity was 13.9% [at 5 µM].
For `Cc1oc(-c2cccc(Cl)c2)nc1CN1CCN(C(=O)Nc2ccccc2)CC1`, the max activity was -19.4%.
For `Cc1oc(-c2cccc(Cl)c2)nc1CN1CCN(C(=O)Nc2ccccc2C(F)(F)F)CC1`, the max activity was -9.46% [at 2.6 µM].
`COc1ccc(NC(=O)N2CCN(Cc3nc(-c4cccc(Cl)c4)oc3C)CC2)cc1OC` showed a max activity of -22.8%.
With `COc1ccc(-c2nc(Cn3c(=O)c4c(C)cc(C)nc4n(-c4ccccc4)c3=O)c(C)o2)c(OC)c1` the max activity was 5.72% [at 2.6 µM].
`CCc1ccccc1Nc1ncnc2c1cnn2-c1ccccc1` showed a max activity of 13.8% [at 10 µM].
`COc1ccc(Cl)cc1S(=O)(=O)Nc1ccc(-c2nc(-c3ccc(C)c(C)c3)co2)cc1` showed a max activity of 41.1% [at 10 µM].
`CN1c2ccc(-c3ccc(C#N)cc3)cc2[C@H]2[C@H](CCN2S(=O)(=O)c2ccc(F)cc2)[C@H]1CO` gave a max activity of 42.2% [at 10 µM].
Compound `CN1c2ccc(Br)cc2[C@H]2[C@H](CCN2S(=O)(=O)c2ccccc2F)[C@H]1CO` has a max activity of 25% [at 9 µM].
For `COc1ccc(C#Cc2ccc3c(c2)[C@H]2[C@H](CCN2S(=O)(=O)c2ccccc2C)[C@H](CO)N3C)cc1`, the max activity was 22.1% [at 10 µM].
In the case of `COc1ccc2c(c1)NC1(CCN(C(=O)c3ccccc3C)CC1)c1cccn1-2`, the max activity was 9.16% [at 0.68 µM].
Work on `CCc1cccc(NC(=O)COc2nc(C)nc3ccccc23)c1` yielded a max activity of 15.1% [at 0.16 µM].
With `CCc1ccc(S(=O)(=O)N2CCC3(CCC(C(=O)N4CCCC4)O3)CC2)cc1` (configuration not stated) the max activity was 19.6%.
Compound `CCOc1ccc(-c2nc3c(s2)CN(S(=O)(=O)c2ccc(CC)cc2)CC3)cc1` has a max activity of 33%.
In the case of `Cc1ccc(-c2coc(-c3ccc(NC(=O)c4ccc(Br)o4)cc3)n2)c(C)c1`, the max activity was 29% [at 0.68 µM].
Compound `COc1ccc(CCC(=O)N2CCC(C(=O)NCCc3csc(-c4ccccc4)n3)CC2)cc1` has a max activity of 22% [at 10 µM].
Compound `COc1ccc(-c2cnc3n2CCNC32CCN(C(=O)N3CCOCC3)CC2)cc1` has a max activity of 31.8%.
Compound `Cc1oc(-c2cccc(Cl)c2)nc1Cn1nnc(-c2nc(-c3ccccc3)no2)c1C` has a max activity of 25.3%.
Work on `CC(C)CCNc1nc(-c2ccc(Cl)cc2)nc2ccccc12` yielded a max activity of -13.6% [at 0.35 µM].
`CCCCNc1nc(-c2ccc(Cl)cc2)nc2ccccc12` gave a max activity of 12.4% [at 0.68 µM].
`COc1ccc(-c2nc(NCC3CCN(Cc4ccccc4Cl)CC3)c3ccccc3n2)cc1` gave a max activity of -15.1% [at 10 µM].
Compound `COc1ccc(-c2nc(NCCN3CCC(C)CC3)c3ccccc3n2)cc1` has a max activity of 14.8%.
With `COc1ccc2[nH]cc(CCNC(=O)c3cc(-c4ccccn4)nc4ccccc34)c2c1` the max activity was -12.8% [at 5 µM].
For `Cc1ccc(-c2coc(-c3ccc(NS(=O)(=O)c4ccc(Cl)cc4)cc3)n2)cc1C`, the max activity was 40.5% [at 2.6 µM].

Reference: PubChem BioAssay AID1259418 (Broad Institute, 2018)
